Test results reported in PubChem BioAssay (NCI).
About 79,000 compounds went through this panel and 15% of them were active in at least one assay; those are over-represented in the sample as a whole. Unmarked numbers belong to inactive results. The source made the active and inactive calls. No stated cut-off is given here; in the data, active means growth inhibition above about 70%; inactive means the rest.

experiment: NCI Yeast Anticancer Drug Screen. Data for the rad50 strain (AID 155);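 further: 0% = growth of vehicle-only cultures of the same strain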; conditions: S. cerevisiae rad50 strain growth inhibition, stronger effect = higher value; at 50.0 µM unless noted
Outline: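 Growth of the mutant yeast was measured after compound exposure and referenced to vehicle-treated cultures.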

Structure (SMILES) | growth inhibition
O=C1C(CN2CCCC2)CCCC1CN1CCCC1 (stereo not given) | -3.2%
CC(C)(O)CCO | -38.4%
CC(C)CCC[C@@H](C)C1CCC2[C@@H]3CCC4C[C@@H](CCC=C(c5cc(Cl)c(O)c(C(=O)O)c5)c5cc(Cl)c(O)c(C(=O)O)c5)CC[C@]4(C)C3CC[C@@]21C (stereo not given in full) | -26.4%
CN1C(=O)C(c2c[nH]c3ccccc23)N(C)C(=O)C1c1c[nH]c2ccccc12 (stereo not given) | -29.9%
Cc1c2c(c(O)c3sccc13)C(C)(C)OC2=O | -3.75%
Cc1cc(C)c(S(=O)(=O)Oc2ccccc2)c(C)c1 | -14.9%
O=C1CSC(c2ccc([N+](=O)[O-])cc2)N1c1ccc(-n2c(-c3ccccc3)nc3ccccc3c2=O)cc1 (stereo not given) | 2.5%
CC(C)c1ccccc1O | 34.9%
COc1ccc(NC(=S)N/N=C(\C)c2ccccn2)cc1 | 81.5% (active)
COc1ccc(-[n+]2nc(S(=O)(=O)O)c(/C=C/c3ccc(N(C)C)cc3)cc2C#N)cc1 | -13.8%
Cn1c(=O)c(C(=O)Nc2nc(C34CC5CC(CC(C5)C3)C4)cs2)c(O)c2ccccc21 | -27.8%
O=C(COc1ccc(Cl)cc1)Nc1cc(Cl)c(Cl)cc1Cl | -1.55%
CC(O)c1cccc(NC(=O)NC2CCCCC2)c1 (stereo not given) | -2.55%
Cc1cc(C)c2nccc(NCCCN(C)C)c2c1[N+](=O)[O-] | 5.65%
CNC(=O)Nc1c(C)cccc1C | 0.05%
Clc1cc2cc3cccc[n+]3cc2cc1Cl | 54%
CCOC(=O)CN(Cn1cncn1)Cn1cncn1 | 26%
CC(C)(O)CCNc1ncnc2c1ncn2C1OC(CO)C(O)C1O (stereo not given) | 2%
Clc1ccc(/C=C/c2nc(Cl)c(-c3ccc(Cl)cc3)c(Cl)n2)cc1 | -15.2%
N#CC(c1ccccc1)c1ccc2ccccc2n1 (stereo not given) | 23.6%

Structure (SMILES) | growth inhibition
O=C(O)CCNCCC(=O)O | 8.45%
O=C(O)/C(=C/c1cccs1)c1ccc(F)cc1 | 19.1%
COc1cc(C(=O)NNC(=O)c2ccc(Cl)c(Cl)c2)cc(OC)c1OC | 24.4%
COC(=O)C(CCCCCCCC(C(=O)OC)c1nc2n(c1O)C(=N)N=N2)c1nc2n(c1O)C(=N)N=N2 (stereo not given) | -20.6%
CC(C)(C)C1C=C(Sc2ccccc2)C(=O)O1 (stereo not given) | 28.8%
COc1ccc(/C(C)=C\C(=O)O)c(O)c1OC | 5.9%
O=C1CSC(c2cccc([N+](=O)[O-])c2)N1c1nncs1 (stereo not given) | 8.55%
CCC1(C=O)C(=O)NC(=O)N1C (stereo not given) | 3.4%
O=C(C[n+]1ccccc1)c1ccc(O)c(I)c1 | -5.4%
O=C1C2C3ON(c4ccccc43)C2C(=O)N1c1ccccc1 (stereo not given) | -0.65%
CCCCCN=C(N)C(N)=NCCCCC | 47.8%
CC1=CC(C)C(C(=O)OCC(C)C)C(C(=O)OCC(C)C)C1 (stereo not given) | -13.2%
CCCOC(=O)N(C)c1ccccc1 | 17.8%
N#CC1CC2CC1C1OC21 (stereo not given) | -15.4%
C/C=C/C=C/C(=O)OCCCC | 6.95%
Cc1c(OCCCOc2ccc3c(=O)cc(-c4ccccc4)oc3c2C)ccc2c(=O)cc(-c3ccccc3)oc12 | -35.6%
O=c1[nH]c2ccc([N+](=O)[O-])cc2nc1/C(=N/Nc1ccccc1)C(O)c1ccco1 (stereo not given) | -4.6%
COc1cccc(C)c1O | 9.8%
CC(NC(C#N)CC12CC3CC(CC(C3)C1)C2)c1ccccc1 (stereo not given) | -11.8%
CCOC(=O)/C(SC#N)=C(/N)N1CCCC1 | -12.2%
